Data: PubChem BioAssay AID2732 (Emory University Molecular Libraries Screening Center, 2010)
Among all 220,000 compounds or so, about 8,200 (3.7%) were called active. Shown is part of a subset that was picked to be rich in actives. Unmarked numbers belong to inactive results.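 The calls were made as follows: active = compounds that reduced the stress-induced luciferase reporter signal by more than about 70% of percent inhibition (limit read from the data); inactive = the rest.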

Assay: blockers of ER-stress CHOP reporter expression – cell-based, unfolded protein response, luciferase reporter, primary screen (AID 2732);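 also: 0% = tunicamycin plus vehicle and 100% = wells without tunicamycin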
Details: CHO-K1 CHOP-promoter luciferase, tunicamycin-induced, 15-18 h; at 10 µM; hits give high values

Row | Structure (SMILES) | inhibition
1 | CCOC(=O)C1=C(C)NC(=S)NC1c1cccs1 (configuration not stated) | 0.7%
2 | O=C(O)CCn1c(O)c(C=C2N=c3ccccc3=N2)sc1=S | 80.2% (active)
3 | CC1CCN(c2c(NCc3ccc(C(=O)NCc4ccccc4)cc3)c(=O)c2=O)CC1 | 1.88%
4 | C=CC1C(OC2OC(CO)C(O)C(O)C2O)OC=C(C(=O)OC)C1CC1CC(=O)CC(CC(=O)CCc2ccc(O)cc2)O1 (configuration not stated) | 7.57%
5 | CCN(CC)CC(=O)c1c[nH]c2ccc(OC)cc12 | -4.19%
6 | O=C(O)CCC(=O)Nc1nc2ccc([N+](=O)[O-])cc2s1 | -7.8%
7 | COc1ccc(CNC(=O)CCCn2nc(C)c([N+](=O)[O-])c2C)cc1 | 11.7%
8 | COc1ccc(CS(=O)/C(Cl)=C(/Cl)C(=O)Nc2ccc(OC)nc2)cc1 (configuration not stated) | 107% (active)
9 | Cc1nnc(NC(=O)CCCOc2ccccc2)s1 | 26.2%
10 | C=CCn1c(Oc2ccc(C(=O)OC)cc2)nc2c1c(=O)n(C)c(=O)n2C | 3.03%
11 | O=C(Nc1ccc2c(c1)OCCO2)c1ccoc1 | 0.05%
12 | O=C(CCN1C(=O)c2ccccc2C1=O)NCCCn1ccnc1 | -1.9%
13 | CC1CC(NC(=O)/C(C#N)=C/c2ccc[nH]2)CC(C)(C)C1 (configuration not stated) | -0.59%
14 | Cn1c(=O)oc2cc(S(=O)(=O)N3CCC(C(=O)Nc4ccc(OC(F)(F)F)cc4)CC3)ccc21 | 12%
15 | CCOC(=O)C1=C(CN2CCc3ccccc32)NC(=O)NC1c1ccc(Cl)cc1 (configuration not stated) | 85.1% (active)
16 | Cc1ccc(Cc2cnc(NC(=O)/C(C#N)=C/c3ccc(-c4cccc([N+](=O)[O-])c4)o3)s2)cc1 | 93.4% (active)
17 | CS(=O)(=O)n1nc(-c2ccco2)nc1N | 42.4%
18 | O=C(Nc1ccc(Cl)cn1)Nc1cccs1 | 38.9%
19 | COc1ccc(C)cc1NC(=O)C(OC(=O)c1cccc(S(=O)(=O)N(C)c2ccccc2)c1)c1ccccc1 (configuration not stated) | -0.27%
20 | CCOC(=O)Cn1c2c(c(-c3ccccc3OC)cc1=O)CCCC2 | 77.2% (active)
21 | CCOC(=O)c1cc(Sc2ccccc2N)cc(C(=O)OCC)n1 | 15.6%
22 | CCOC(=O)c1c(N)nn(C(=O)c2ccccc2)c1-c1ccccc1 | 72.5% (active)
23 | COc1ccc(Nc2nc(NCc3ccco3)nc(N/N=C/c3ccccc3Cl)n2)cc1 | -19.9%
24 | O=C(C1=C(O)C(=O)N(CCOCCO)C1c1ccccn1)c1cccs1 (configuration not stated) | 8.68%
25 | O=C(c1ccc(F)cc1)n1c(=S)nc2ccccn21 | 20.7%
26 | CCCC(=O)Nc1ccc2c(c1)nc(CCNC(=O)c1ccco1)n2C | -14.7%
